The text below walks through data of paper PMC7862700, “An all-to-all approach to the identification of sequence-specific readers for epigenetic DNA modifications on cytosine”.

Common to all, as to experiment: DAPPL (digital affinity profiling via proximity ligation, sequencing); 10 mM Tris-HCl pH 7.5, 50 mM NaCl, 1 mM DTT, 4% glycerol, room temperature, 30 min; GST-TFs on glutathione beads, 16-mer random dsDNA library, 0.1% formaldehyde crosslink after washing; high values mean tight binding
The target in one experiment is T1, FLI1 (Homo sapiens, UniProt Q01543 1-452).
T1 sequence: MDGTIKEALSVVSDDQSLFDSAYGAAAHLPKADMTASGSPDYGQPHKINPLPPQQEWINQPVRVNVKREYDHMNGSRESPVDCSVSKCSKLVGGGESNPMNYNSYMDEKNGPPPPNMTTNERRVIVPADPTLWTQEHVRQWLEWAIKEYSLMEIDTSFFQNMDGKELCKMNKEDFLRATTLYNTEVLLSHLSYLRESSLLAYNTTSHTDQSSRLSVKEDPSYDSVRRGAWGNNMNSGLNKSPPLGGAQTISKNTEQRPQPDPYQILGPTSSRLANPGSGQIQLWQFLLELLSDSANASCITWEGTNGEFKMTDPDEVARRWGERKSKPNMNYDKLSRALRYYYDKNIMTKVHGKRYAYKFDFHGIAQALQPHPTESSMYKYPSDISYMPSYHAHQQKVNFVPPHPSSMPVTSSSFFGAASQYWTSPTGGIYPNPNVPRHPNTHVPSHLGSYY
The following applies: protein: recombinant; tags: N-terminal GST; dsDNA, one strand shown. In outline:
(§1)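 Beads coated with glutathione captured GST-fused human transcription factors that had been expressed in yeast, and the factors were then given DNA barcodes and pooled with a tag-only sample. The pools were incubated with 200 nmole of a random double-stranded 16-mer DNA library in Tris/NaCl/DTT/glycerol buffer for 30 min at room temperature, washed, crosslinked with 0.1% formaldehyde and proximity-ligated with BsaI/T4 ligase at 37 °C for 1 h. PCR amplification and Illumina NextSeq500 sequencing came last. Binding signal is each hexamer's read frequency for a factor divided by its frequency for the tag-only sample.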

The target of the next experiment is T2, ELK1 (Homo sapiens, UniProt P19419 1-428).
T2 sequence: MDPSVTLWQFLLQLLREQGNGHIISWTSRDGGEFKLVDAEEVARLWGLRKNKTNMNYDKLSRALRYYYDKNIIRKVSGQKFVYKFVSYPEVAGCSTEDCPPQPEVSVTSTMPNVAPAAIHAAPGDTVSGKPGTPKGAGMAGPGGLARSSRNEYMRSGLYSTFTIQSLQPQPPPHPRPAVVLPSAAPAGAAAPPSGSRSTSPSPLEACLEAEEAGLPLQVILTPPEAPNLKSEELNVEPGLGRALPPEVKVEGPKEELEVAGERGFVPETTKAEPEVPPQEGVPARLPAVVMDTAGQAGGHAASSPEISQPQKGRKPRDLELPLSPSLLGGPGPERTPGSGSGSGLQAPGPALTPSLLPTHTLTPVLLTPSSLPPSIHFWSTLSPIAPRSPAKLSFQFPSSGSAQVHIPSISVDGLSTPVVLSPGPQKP
Particulars: protein: recombinant; tags: N-terminal GST; dsDNA, one strand shown. The gist of the method: as §1

A further experiment addresses T3, GABPA (Homo sapiens, UniProt Q06546 1-454).
T3 sequence: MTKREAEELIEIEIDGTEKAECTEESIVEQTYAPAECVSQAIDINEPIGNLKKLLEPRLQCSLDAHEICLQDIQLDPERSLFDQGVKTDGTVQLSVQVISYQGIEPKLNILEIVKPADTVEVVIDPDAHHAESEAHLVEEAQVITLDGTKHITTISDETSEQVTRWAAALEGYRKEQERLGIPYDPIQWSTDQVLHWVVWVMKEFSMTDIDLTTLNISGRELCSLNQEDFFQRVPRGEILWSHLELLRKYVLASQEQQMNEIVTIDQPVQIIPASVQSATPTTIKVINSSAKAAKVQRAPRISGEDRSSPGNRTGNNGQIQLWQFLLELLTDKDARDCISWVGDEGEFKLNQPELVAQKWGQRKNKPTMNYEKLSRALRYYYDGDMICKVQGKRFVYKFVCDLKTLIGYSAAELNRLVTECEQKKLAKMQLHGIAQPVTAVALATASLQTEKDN
Particulars: protein: recombinant; tags: N-terminal GST; dsDNA, one strand shown. In outline: as §1

In the next experiment the target is ELF1 (Homo sapiens, UniProt P32519 1-619). Particulars: protein: recombinant; tags: N-terminal GST; dsDNA, one strand shown. The gist of the method:
as §1

The next experiment addresses SPI1 (Homo sapiens, UniProt P17947 1-270). The following applies: protein: recombinant; tags: N-terminal GST; dsDNA, one strand shown. In outline:
as §1

The target in a further experiment is SPIB (Homo sapiens, UniProt Q01892 1-262). Particulars: protein: recombinant; tags: N-terminal GST; dsDNA, one strand shown. In outline: as §1
Another experiment has as its target T4, FEV (Homo sapiens, UniProt Q99581 1-238).
T4 sequence: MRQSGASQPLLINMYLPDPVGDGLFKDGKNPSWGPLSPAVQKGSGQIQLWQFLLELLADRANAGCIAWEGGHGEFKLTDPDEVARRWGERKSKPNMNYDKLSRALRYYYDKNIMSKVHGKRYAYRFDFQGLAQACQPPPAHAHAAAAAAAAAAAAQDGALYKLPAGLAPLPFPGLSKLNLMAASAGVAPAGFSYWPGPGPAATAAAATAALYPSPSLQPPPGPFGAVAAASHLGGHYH
The following applies: protein: recombinant; tags: N-terminal GST; dsDNA, one strand shown. In outline:
as §1

Another experiment deals with ETV5 (Homo sapiens, UniProt P41161 1-510). The following applies: protein: recombinant; tags: N-terminal GST; dsDNA, one strand shown. In outline:
as §1

The target in the next experiment is HSF1 (Homo sapiens, UniProt Q00613 1-529). The following applies: protein: recombinant; tags: N-terminal GST; chain copies: 3; dsDNA, one strand shown. The gist of the method: as §1
The target of a further experiment is ELF4 (Homo sapiens, UniProt Q99607 1-663). The following applies: protein: recombinant; tags: N-terminal GST; dsDNA, one strand shown. The gist of the method: as §1
The next experiment concerns the target T5, ELK4 (Homo sapiens, UniProt P28324-2 1-405).
T5 sequence: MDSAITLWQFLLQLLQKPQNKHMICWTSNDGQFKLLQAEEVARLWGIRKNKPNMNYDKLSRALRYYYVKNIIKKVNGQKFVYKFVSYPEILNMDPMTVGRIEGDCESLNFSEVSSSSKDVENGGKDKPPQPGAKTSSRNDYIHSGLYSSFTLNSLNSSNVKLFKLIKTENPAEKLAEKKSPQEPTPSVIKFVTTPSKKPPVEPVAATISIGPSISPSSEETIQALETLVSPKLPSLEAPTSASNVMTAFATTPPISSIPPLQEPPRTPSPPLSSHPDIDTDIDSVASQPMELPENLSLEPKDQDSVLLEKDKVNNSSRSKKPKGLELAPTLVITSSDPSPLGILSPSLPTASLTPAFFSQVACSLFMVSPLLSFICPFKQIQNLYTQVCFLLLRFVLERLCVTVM
Particulars: protein: recombinant; tags: N-terminal GST; dsDNA, one strand shown. The gist of the method:
as §1

In another experiment the target is T6, ETV2 (Homo sapiens, UniProt O00321 1-342).
T6 sequence: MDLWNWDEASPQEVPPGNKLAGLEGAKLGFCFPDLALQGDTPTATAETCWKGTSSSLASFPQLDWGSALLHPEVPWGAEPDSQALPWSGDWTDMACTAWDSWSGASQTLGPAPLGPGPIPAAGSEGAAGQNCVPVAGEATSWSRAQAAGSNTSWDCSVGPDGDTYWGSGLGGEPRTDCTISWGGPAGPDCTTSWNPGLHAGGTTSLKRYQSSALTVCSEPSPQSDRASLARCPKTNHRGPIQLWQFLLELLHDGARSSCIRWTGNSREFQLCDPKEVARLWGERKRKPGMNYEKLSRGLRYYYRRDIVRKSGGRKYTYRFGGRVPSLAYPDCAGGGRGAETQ
The following applies: protein: recombinant; tags: N-terminal GST; dsDNA, one strand shown. In outline: as §1

A further experiment deals with T7, ELF3 (Homo sapiens, UniProt P78545 1-371).
T7 sequence: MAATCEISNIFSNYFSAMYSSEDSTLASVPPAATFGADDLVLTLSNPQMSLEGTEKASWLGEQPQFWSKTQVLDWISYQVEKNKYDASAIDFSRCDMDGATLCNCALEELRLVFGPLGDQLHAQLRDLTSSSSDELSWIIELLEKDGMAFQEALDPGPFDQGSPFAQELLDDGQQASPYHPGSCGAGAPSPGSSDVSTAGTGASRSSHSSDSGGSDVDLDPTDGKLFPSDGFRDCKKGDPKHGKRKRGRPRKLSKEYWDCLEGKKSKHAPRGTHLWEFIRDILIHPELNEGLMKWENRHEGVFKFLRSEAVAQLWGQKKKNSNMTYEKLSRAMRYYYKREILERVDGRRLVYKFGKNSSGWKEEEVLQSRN
Particulars: protein: recombinant; tags: N-terminal GST; dsDNA, one strand shown. The gist of the method:
as §1

A further experiment concerns the target CRX (Homo sapiens, UniProt O43186 1-299). Particulars: protein: recombinant; tags: N-terminal GST; dsDNA, one strand shown. The gist of the method:
as §1

The next experiment deals with ETV1 (Homo sapiens, UniProt P50549 1-477). Particulars: protein: recombinant; tags: N-terminal GST; dsDNA, one strand shown. In outline:
as §1

In the next experiment the target is T8, ERG (Homo sapiens, UniProt P11308 1-479).
T8 sequence: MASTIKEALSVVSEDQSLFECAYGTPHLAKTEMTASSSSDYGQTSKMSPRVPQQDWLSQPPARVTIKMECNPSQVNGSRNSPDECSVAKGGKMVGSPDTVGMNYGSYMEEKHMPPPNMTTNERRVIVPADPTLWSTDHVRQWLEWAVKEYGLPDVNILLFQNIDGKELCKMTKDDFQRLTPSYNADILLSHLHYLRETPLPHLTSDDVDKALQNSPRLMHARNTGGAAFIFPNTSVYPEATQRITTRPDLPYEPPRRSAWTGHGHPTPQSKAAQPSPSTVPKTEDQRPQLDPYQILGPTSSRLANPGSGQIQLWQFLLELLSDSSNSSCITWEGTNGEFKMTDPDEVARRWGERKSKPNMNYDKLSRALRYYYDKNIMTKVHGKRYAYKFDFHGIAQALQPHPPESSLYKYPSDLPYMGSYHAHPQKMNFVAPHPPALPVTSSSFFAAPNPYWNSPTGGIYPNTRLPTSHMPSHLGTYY
Particulars: protein: recombinant; tags: N-terminal GST; dsDNA, one strand shown. In outline: as §1

A further experiment addresses T9, ELK3 (Homo sapiens, UniProt P41970 1-407).
T9 sequence: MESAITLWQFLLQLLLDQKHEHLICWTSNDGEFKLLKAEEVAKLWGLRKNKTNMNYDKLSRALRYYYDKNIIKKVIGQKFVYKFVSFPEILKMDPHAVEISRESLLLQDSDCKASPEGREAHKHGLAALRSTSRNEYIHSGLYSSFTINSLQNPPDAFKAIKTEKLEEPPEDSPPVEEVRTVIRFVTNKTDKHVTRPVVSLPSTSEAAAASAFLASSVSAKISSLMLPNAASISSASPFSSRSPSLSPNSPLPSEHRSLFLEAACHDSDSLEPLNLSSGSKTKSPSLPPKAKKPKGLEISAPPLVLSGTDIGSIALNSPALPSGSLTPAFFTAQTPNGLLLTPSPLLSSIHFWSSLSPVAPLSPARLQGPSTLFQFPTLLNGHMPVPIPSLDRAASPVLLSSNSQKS
The following applies: protein: recombinant; tags: N-terminal GST; dsDNA, one strand shown. The gist of the method: as §1

Chain of HSF1 (Q00613 whole entry): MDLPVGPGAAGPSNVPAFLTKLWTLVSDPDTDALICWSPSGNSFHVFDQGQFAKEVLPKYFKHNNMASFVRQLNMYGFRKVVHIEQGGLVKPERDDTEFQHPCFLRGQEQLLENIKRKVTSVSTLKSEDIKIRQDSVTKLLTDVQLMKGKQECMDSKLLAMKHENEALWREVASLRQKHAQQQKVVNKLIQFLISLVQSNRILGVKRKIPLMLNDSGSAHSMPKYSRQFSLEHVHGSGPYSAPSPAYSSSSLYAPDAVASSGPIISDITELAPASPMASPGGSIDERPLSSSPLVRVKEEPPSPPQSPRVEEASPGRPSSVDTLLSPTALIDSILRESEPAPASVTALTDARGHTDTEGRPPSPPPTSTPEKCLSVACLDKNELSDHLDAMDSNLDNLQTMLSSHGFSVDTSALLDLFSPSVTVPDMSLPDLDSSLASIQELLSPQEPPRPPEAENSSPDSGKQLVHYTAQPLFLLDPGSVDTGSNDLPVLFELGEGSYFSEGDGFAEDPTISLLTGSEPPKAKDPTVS
Chain of ELF4 (Q99607 whole entry): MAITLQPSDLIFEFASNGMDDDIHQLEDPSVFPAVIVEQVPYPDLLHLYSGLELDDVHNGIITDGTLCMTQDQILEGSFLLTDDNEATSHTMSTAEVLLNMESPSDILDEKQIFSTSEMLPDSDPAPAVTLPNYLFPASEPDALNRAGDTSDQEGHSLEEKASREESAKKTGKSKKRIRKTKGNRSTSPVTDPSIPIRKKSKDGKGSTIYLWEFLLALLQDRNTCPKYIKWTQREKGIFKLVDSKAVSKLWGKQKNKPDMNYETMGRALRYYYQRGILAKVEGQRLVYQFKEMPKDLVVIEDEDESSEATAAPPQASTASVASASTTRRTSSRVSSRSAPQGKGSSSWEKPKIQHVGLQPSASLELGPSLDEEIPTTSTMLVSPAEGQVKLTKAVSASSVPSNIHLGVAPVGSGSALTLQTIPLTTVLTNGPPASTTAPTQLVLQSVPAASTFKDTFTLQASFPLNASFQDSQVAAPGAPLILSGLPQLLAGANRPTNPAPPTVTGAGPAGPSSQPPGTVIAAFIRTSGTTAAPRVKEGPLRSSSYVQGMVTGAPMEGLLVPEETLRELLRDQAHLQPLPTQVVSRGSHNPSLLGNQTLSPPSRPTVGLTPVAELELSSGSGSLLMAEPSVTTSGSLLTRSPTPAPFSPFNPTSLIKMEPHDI
Chain of SPIB (Q01892 whole entry): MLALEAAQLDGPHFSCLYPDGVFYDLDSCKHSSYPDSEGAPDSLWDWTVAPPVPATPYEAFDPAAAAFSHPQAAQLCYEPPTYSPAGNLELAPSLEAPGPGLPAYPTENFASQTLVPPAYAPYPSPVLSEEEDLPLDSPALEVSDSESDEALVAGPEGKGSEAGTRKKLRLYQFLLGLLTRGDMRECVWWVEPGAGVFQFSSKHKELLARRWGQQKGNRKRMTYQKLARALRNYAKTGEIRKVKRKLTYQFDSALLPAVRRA
Chain of ETV5 (P41161 whole entry): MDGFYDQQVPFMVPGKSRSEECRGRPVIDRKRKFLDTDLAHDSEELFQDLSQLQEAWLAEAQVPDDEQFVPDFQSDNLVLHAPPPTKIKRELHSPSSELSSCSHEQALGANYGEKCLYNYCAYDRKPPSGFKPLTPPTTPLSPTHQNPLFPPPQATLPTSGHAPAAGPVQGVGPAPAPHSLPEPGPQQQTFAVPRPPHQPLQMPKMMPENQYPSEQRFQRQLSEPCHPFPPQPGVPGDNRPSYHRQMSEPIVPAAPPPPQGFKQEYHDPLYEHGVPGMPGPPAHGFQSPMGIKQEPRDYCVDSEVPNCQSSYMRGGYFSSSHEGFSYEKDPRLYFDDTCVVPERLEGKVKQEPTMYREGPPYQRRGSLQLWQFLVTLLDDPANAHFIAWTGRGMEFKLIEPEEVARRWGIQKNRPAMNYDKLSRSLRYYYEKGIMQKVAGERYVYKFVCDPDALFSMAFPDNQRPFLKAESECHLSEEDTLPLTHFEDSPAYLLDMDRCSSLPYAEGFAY
Chain of CRX (O43186 whole entry): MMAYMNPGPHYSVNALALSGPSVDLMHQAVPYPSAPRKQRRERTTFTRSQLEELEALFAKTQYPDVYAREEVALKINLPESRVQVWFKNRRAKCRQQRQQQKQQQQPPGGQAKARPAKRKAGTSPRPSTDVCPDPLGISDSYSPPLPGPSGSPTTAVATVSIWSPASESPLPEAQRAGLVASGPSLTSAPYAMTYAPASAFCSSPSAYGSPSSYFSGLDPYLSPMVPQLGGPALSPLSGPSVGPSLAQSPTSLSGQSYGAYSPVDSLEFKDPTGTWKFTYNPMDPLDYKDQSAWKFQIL
Chain of ELF1 (P32519 whole entry): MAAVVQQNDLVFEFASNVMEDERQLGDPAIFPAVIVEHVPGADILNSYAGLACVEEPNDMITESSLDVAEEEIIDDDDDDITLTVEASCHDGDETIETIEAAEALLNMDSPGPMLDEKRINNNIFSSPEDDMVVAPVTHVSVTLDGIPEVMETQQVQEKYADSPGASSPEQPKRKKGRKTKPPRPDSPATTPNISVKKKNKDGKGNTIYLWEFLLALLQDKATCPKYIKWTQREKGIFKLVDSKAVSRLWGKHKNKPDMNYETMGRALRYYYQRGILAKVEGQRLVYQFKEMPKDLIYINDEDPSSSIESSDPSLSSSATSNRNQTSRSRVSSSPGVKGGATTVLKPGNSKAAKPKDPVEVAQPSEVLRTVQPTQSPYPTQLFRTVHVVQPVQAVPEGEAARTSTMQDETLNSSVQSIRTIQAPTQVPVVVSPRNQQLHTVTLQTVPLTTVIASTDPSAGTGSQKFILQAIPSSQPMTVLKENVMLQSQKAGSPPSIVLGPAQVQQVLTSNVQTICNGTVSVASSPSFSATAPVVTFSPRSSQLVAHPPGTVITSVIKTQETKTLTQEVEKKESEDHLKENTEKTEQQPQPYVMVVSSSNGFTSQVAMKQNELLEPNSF
Chain of ETV1 (P50549 whole entry): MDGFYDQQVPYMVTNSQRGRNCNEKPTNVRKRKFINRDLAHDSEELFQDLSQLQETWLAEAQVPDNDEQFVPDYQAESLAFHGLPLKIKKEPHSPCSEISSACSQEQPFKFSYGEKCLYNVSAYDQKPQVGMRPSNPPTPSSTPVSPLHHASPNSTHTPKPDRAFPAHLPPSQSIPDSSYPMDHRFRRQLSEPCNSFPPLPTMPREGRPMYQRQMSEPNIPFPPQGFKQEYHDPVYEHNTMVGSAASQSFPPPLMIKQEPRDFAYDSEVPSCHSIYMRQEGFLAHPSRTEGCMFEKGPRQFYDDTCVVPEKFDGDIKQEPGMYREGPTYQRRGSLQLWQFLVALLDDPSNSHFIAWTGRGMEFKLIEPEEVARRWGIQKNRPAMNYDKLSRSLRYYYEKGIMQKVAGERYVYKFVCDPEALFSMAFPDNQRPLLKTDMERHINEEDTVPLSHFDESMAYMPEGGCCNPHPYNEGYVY

AAGCCC: the binding signal with FLI1 was 1.04 fold enrichment (6-mer frequency, TF over GST control); in the experiment with ELK1, 1.07 fold enrichment (6-mer frequency, TF over GST control); in the experiment with GABPA, 1.11 fold enrichment (6-mer frequency, TF over GST control); in the experiment with ELF1, 1.08 fold enrichment (6-mer frequency, TF over GST control); with SPI1, 1.04 fold enrichment (6-mer frequency, TF over GST control); with SPIB, 1.07 fold enrichment (6-mer frequency, TF over GST control). The binding signal was 1.06 fold enrichment (6-mer frequency, TF over GST control) with FEV; 1.04 fold enrichment (6-mer frequency, TF over GST control) in the experiment with ETV5; 1.22 fold enrichment (6-mer frequency, TF over GST control) with HSF1; 1.04 fold enrichment (6-mer frequency, TF over GST control) with ELF4; 1.06 fold enrichment (6-mer frequency, TF over GST control) in the experiment with ELK4; 1.11 fold enrichment (6-mer frequency, TF over GST control) with ETV2. Further, the binding signal is 1.04 fold enrichment (6-mer frequency, TF over GST control) in the experiment with ELF3; 1.54 fold enrichment (6-mer frequency, TF over GST control) with CRX; 1.06 fold enrichment (6-mer frequency, TF over GST control) with ETV1.
For the sequence AAGACT, the binding signal with FLI1 is 1.09 fold enrichment (6-mer frequency, TF over GST control); in the experiment with ELK1 it was 1.12 fold enrichment (6-mer frequency, TF over GST control); in the experiment with GABPA, 1.06 fold enrichment (6-mer frequency, TF over GST control); in the experiment with ERG, 1.1 fold enrichment (6-mer frequency, TF over GST control); with ELF1 it was 1.08 fold enrichment (6-mer frequency, TF over GST control); with SPI1, 1.12 fold enrichment (6-mer frequency, TF over GST control). The binding signal is 1.08 fold enrichment (6-mer frequency, TF over GST control) in the experiment with SPIB; 1.14 fold enrichment (6-mer frequency, TF over GST control) with ELK3; 1.08 fold enrichment (6-mer frequency, TF over GST control) with FEV; 1.09 fold enrichment (6-mer frequency, TF over GST control) with ETV5; 1.23 fold enrichment (6-mer frequency, TF over GST control) with HSF1; 1.14 fold enrichment (6-mer frequency, TF over GST control) in the experiment with ELF4. Further, the binding signal was 1.06 fold enrichment (6-mer frequency, TF over GST control) in the experiment with ELK4; 1.07 fold enrichment (6-mer frequency, TF over GST control) in the experiment with ETV2; 1.1 fold enrichment (6-mer frequency, TF over GST control) with ELF3; 1.36 fold enrichment (6-mer frequency, TF over GST control) with CRX; 1.02 fold enrichment (6-mer frequency, TF over GST control) in the experiment with ETV1.
